# MPTP inh = inhibitors of mitochondrial permeability transition pore | isolated mouse mitochondria, Ca2+ swelling absorbance, 30 min | inhibition, % at 10 µM | hit rate 1.4% among 360,000 | AID 602449;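 active means inhibition of 50% or more, scaled per plate between neutral and stimulator controls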;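 further: 0% = DMSO wells given calcium and 100% = 1 mM EGTA wells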
# CSC inhib = blocks cancer stem cells. cancer stem cell-like cells viability, luminescence. inhibition, % at 7.5 µM. hit rate 1.1% among 300,000; in the data active means inhibition above about 75%; inconclusive means no clear call, values can overlap the other calls; tested in HMLE shEcad cells
# Mdm2-MdmX inh = human Mdm2/MdmX binding inhibition | O15151+Q00987 | SaOS-2 split-luciferase Mdm2/MdmX complementation, luminescence | inhibition, % at 8 µM | hit rate 3% among 330,000 | AID 485346;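 active means inhibition of at least 50% at 8 µM in the primary screen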
# Target sequence (O15151 whole entry, looked up): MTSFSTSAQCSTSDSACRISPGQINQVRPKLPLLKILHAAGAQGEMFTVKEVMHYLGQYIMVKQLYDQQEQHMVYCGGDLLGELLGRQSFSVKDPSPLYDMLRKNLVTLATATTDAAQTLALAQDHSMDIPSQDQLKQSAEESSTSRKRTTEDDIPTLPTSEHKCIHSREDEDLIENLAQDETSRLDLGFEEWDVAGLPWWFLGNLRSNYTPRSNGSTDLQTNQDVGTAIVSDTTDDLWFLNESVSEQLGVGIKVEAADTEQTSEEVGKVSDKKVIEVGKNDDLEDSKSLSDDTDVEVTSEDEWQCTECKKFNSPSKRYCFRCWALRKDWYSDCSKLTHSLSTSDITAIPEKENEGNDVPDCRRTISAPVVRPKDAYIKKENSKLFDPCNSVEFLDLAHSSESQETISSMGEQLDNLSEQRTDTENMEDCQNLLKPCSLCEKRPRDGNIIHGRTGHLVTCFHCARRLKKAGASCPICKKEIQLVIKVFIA
# Target sequence (Q00987 whole entry, looked up): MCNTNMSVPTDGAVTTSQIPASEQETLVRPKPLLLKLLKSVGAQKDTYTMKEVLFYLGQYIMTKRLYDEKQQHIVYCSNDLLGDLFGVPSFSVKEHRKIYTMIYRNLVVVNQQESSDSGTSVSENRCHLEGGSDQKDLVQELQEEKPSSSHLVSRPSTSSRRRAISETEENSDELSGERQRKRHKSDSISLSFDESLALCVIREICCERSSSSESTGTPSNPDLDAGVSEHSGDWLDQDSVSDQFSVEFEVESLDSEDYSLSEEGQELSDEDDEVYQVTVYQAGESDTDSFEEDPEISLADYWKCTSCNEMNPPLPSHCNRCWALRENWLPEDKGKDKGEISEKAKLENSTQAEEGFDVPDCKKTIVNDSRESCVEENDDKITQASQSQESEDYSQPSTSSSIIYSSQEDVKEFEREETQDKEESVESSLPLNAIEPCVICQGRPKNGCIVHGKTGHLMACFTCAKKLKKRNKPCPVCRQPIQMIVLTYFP
# SKKanGAS inh = inhibitors of SKKanGAS S. pyogenes growth in kanamycin (SK-promoter or general growth effect) | AID 1662 | hit rate 1.3% among 300,000 | BacTiter-Glo, 6 h | inhibition, % at 7.5 µM;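 active means mean replicate score, as percent of positive control median, at least 50; inconclusive means mean below 50 but one replicate at or above 50; inactive means mean and every replicate below 50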;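 further: strain carries kanamycin resistance gene driven by streptokinase promoter and grows in 40 µg/ml kanamycin; loss of luminescence reflects streptokinase promoter inhibition or plain growth inhibition; 0% = median of DMSO wells and 100% = positive control at its reference dose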
# GRIN3A LBD mod = modulates the human NR3A ligand-binding domain; NR3A LBD differential scanning fluorimetry, Tm shift; 0% = protein alone, 100% = glycine-bound protein; Tm shift relative to glycine control, % at 25 µM; hit rate 2.5% among 340,000; AID 1259313;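 active means melting temperature shift of at least 10% of the positive control shift, at one fixed dose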
# Beta apoptosis = blocks beta cell apoptosis; hit rate 0.8% among 300,000; AID 435005; INS-1E cytokine-induced death, ATP luminescence, 48 h; percent of positive-control rescue, neutral wells zero; protection from apoptosis, % (test concentration not listed);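 active means Every replicate reaches about 75%, or at least half do and their mean reaches it too, limit read from the data; inconclusive means At least half of replicates reach the limit but their mean does not; inactive means Under half of replicates reach the limit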;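 further: 0% = cytokine-treated negative control wells and 100% = positive control rescue; higher means more ATP so stronger rescue from cytokine killing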
# Mdm2-MdmX conf = human Mdm2/MdmX binding inhibition, confirmed; shares compounds with Mdm2-MdmX inh; luminescent assay; inhibition, % at 8 µM; hit rate 55% among 10,000; AID 489028; in the data active means inhibition above about 40%
# FLuc counter = counter-screen for Mdm2/MdmX inhibitors: full-length luciferase. shares compounds with Mdm2-MdmX inh. SaOS-2 full-length luciferase counterscreen, luminescence. inhibition, % at 8 µM. hit rate 77% among 6,200. AID 504607;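 active means mean inhibition at 8 µM reaching about 37%, which flags the compound as non-specific, limit read from the data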;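 further: p53-null SaOS-2 cells with luciferase driven by a doxycycline-inducible promoter; compound on cells about two nights before reading with doxycycline added after day one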
# * marks the source's active call; other numbers are inactive results; ? = inconclusive; nt = no result shown; + = active, no number. Sampled rows, rich in hits. Any-hit rate of the full collection: about 6.9%.
SMILES,MPTP inh,CSC inhib,Mdm2-MdmX inh,SKKanGAS inh,GRIN3A LBD mod,Beta apoptosis,Mdm2-MdmX conf,FLuc counter
CC(C)(C)C(=O)/C(=C/c1ccc(Cl)cc1)n1cncn1,0,30,99*,-1,0,-52,100*,0
Cc1cccc(NC(=O)c2ccc(Cl)c(S(=O)(=O)N3CCc4ccccc43)c2)n1,-1,26,27,nt,-10,-5,nt,nt
O=C(Nc1ccc(F)cc1Cl)c1ccc2c(=O)n3c(nc2c1)CCC3,-1,11,-59,-8,-2,nt,nt,nt
Cc1c(C#N)c(N)nc2c3c(sc12)NC(=O)CC3c1ccc(Cl)cc1 (centres undefined),3,-15,92*,-9,14*,0,24,nt
CCc1ccccc1NC(=O)COc1ccc(N2CC(C(N)=O)CC2=O)cc1 (centres undefined),-2,nt,1,0,-1,-7,nt,nt
COC(=O)c1sc(-c2ccccc2)cc1NC(=O)c1ccc(OC)cc1,1,24,75*,-1,2,16,6,nt
Cc1cc2oc(=O)cc(C)c2cc1NC(=O)CCl,1,27,58*,-4,0,-4,36,nt
CCN(CC(=O)NCc1ccc(F)cc1)C(=O)/C=C/c1ccc(OC)c(S(=O)(=O)NC(C)C)c1,1,57,56*,-1,-2,9,55*,61*
O=S(=O)(c1ccccc1)N1N=C(c2ccc(Cl)cc2)CC1c1ccco1 (centres undefined),0,nt,2,nt,6,nt,nt,nt
CCOc1ccc(-c2ccc(/C=C3/C(=N)N4C(C)=CSC4=NC3=O)o2)c([N+](=O)[O-])c1,4,-2,30,28,3,4,nt,nt
COc1ccc(CNC(=O)c2c(C)oc3c2C(=O)c2ccccc2C3=O)cc1,2,100*,81*,87*,0,109*,84*,54*
Cc1cc(C(=O)NC2CCCc3c2cnn3-c2cccc(C)c2C)no1 (centres undefined),2,-2,93*,10,-1,nt,94*,24
CC(=O)c1cccc(N=Cc2c(O)c3ccccc3oc2=O)c1,0,-1,38,5,0,-9,nt,nt
CCc1c(C)sc2nc(C(C)C)nc(SCC(=O)N3CCc4ccccc4C3)c12,nt,192*,95*,62*,-1,105*,58*,74*
CCOC1=C2CN(S(=O)(=O)c3ccc(C)cc3)[C@H](c3ccccc3)C[C@@H]2N(S(=O)(=O)c2ccccc2C)[C@H](c2ccccc2)C1,2,nt,nt,nt,nt,nt,nt,nt
CC(=O)NC(c1ccccc1)c1nc(-c2cccnc2)cs1 (centres undefined),0,nt,nt,nt,nt,nt,nt,nt
CC(C)(C)c1ccc(C(=O)NCCNC(=O)c2ccco2)cc1,-1,-12,-35,0,-1,nt,nt,nt
Cc1cc(Cl)cc(C)c1OCC(=O)NC1CCCCCC1,-1,10,-32,nt,3,-2,nt,nt
CCc1cc(C(=O)N/N=C/c2ccc(O)cc2O)c2ccccc2n1,0,94*,63*,3,-5,93*,64*,36*
Cc1nc(N/N=C/c2ccc(O)cc2)c2cnn(-c3ccccc3)c2n1,2,-7,59*,?,12*,1,-3,nt
CCN(CC)S(=O)(=O)c1cccc(C(=O)N/N=C(\C)c2ccc(O)cc2O)c1,4,nt,73*,5,-3,nt,57*,106*
c1ccc2c(c1)ncn2-c1ccc(-c2ccnc3ncnn23)cc1,0,-10,10,-1,-2,-1,nt,nt
COc1ccc(OC)c(NS(=O)(=O)c2ccc(N3CCCC3=O)cc2)c1,-1,57,72*,4,2,15,57*,83*
Cc1ccc(S(=O)(=O)N(C)C)cc1NC(=O)COC(=O)CCC1CCCC1,-2,-9,-4,2,-1,2,nt,nt
O=C(N1CCOCC1)N1CCc2ccccc21,-1,-1,-20,-4,2,-5,nt,nt
SMILES,MPTP inh,CSC inhib,Mdm2-MdmX inh,SKKanGAS inh,GRIN3A LBD mod,Beta apoptosis,Mdm2-MdmX conf,FLuc counter
COc1ccc(N2C(=O)N3[C@H](c4cccc(C)c4)[C@@H]4C(=O)N(Cc5ccccc5)C(=O)[C@@H]4[C@]3(Cc3ccccc3)C2=O)cc1,nt,-7,70*,2,4,9,80*,36
Cc1ccc(OC(C)C(=O)Nc2ccc(S(=O)(=O)N3CCOCC3)cc2)cc1 (centres undefined),0,-5,19,6,0,-1,nt,nt
CCOC(=O)c1sc(Nc2nc(C)cc(C)n2)nc1C,2,50,57*,17,-1,33,60*,57*
CCN(CCNC(=O)C1CCCN(Cc2nc(-c3ccc(OC)cc3)oc2C)C1)c1ccccc1 (centres undefined),-2,2,48,1,-3,0,nt,nt
C=C(C)COc1ccc(-c2n[nH]c(C)c2-c2ccc(OC)cc2)c(O)c1,-2,+,61*,61*,12*,29,49*,71*
COc1ccc(CCNc2cc(N3CCN(C(=O)c4ccccc4F)CC3)ccc2[N+](=O)[O-])cc1OC,40,23,53*,20,1,104*,35,79*
Cc1ccccc1OCC(=O)Nc1ccccc1N1CCOCC1,0,17,50*,-1,0,2,8,nt
COCCCNC(=S)Nc1cc2oc3ccccc3c2cc1OC,-1,-4,55*,-8,-10,-3,41*,90*
Cc1oc(-c2ccc(Cl)cc2)cc1C(=O)NC1CCN(Cc2ccccc2)CC1,0,14,60*,0,0,nt,28,nt
Nc1nonc1C(=O)N/N=C/c1ccc(-c2cccc([N+](=O)[O-])c2)o1,0,4,24,-2,-3,-4,nt,nt
Cc1ccc2nc(SCC(=O)Nc3cc(C(F)(F)F)ccc3N3CCOCC3)[nH]c2c1,-1,62,84*,13,6,45,65*,91*
CCOC(=O)C1(Cc2ccccc2C(F)(F)F)CCN(C2CCN(C(C)C)CC2)CC1,2,23,73*,2,-1,9,59*,54*
CCCNC(=O)c1ccc2c(=O)c(O)c(C)[nH]c2c1,0,-5,0,-2,1,-4,nt,nt

# Source: PubChem BioAssay (several laboratories)
